Experimental data published in PubChem BioAssay AID1159580 (chemical genetic matrix, 2015).
Out of some 5,500 compounds screened, about 2,000 (36%) were called active. Another 18% or so got no clear call; they are omitted. No stated cut-off is given here; in the data, active means normalized growth mostly below about 0.91 (no sharp cut-off); inconclusive means no clear call, values can overlap the other calls; inactive means mostly above about 0.92. Some of the results follow.

Assay: chemical genetic growth profiling, strain panel (AID 1159580);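 further: tested at 20 µM; growth read once vehicle control cultures reached saturation at 30 °C; 1 = growth at the plate median or of vehicle wells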
Settings: growth OD
[1] = S. cerevisiae deletion strains, locus YDL101C, strain DUN1, stronger effect = lower value
[2] = S. cerevisiae deletion strains, locus YHR030C, strain SLT2, stronger effect = lower value

Measured: normalized growth

CC(=O)c1sc(SCCS(=O)(=O)c2ccc(C)cc2)c2c1CC(C)(C)CC2=O
inactive: S. cerevisiae deletion strains, locus YAR019C, strain CDC15, stronger effect = lower value 0.984 | S. cerevisiae deletion strains, locus YBL105C, strain PKC1, stronger effect = lower value 1.01 | S. cerevisiae deletion strains, locus YBR135W, strain CKS1, stronger effect = lower value 0.984 | S. cerevisiae deletion strains, locus YBR136W, strain MEC1, stronger effect = lower value 0.98 | S. cerevisiae deletion strains, locus YBR160W, strain CDC28, stronger effect = lower value 0.98 | S. cerevisiae deletion strains, locus YDL017W, strain CDC7, stronger effect = lower value 0.992 | S. cerevisiae deletion strains, locus YDL028C, strain MPS1, stronger effect = lower value 0.98 | [1] 0.969 | S. cerevisiae deletion strains, locus YDL108W, strain KIN28, stronger effect = lower value 0.97 | S. cerevisiae deletion strains, locus YDL132W, strain cdc53, stronger effect = lower value 0.978 | S. cerevisiae deletion strains, locus YDL214C, strain PRR2, stronger effect = lower value 0.926 | S. cerevisiae deletion strains, locus YDR052C, strain DBF4, stronger effect = lower value 0.935 | S. cerevisiae deletion strains, locus YDR054C, strain cdc34, stronger effect = lower value 1.01 | S. cerevisiae deletion strains, locus YDR226W, strain ADK1, stronger effect = lower value 0.962 | S. cerevisiae deletion strains, locus YER123W, strain YCK3, stronger effect = lower value 0.914 | S. cerevisiae deletion strains, locus YFL009W, strain cdc4, stronger effect = lower value 0.973 | S. cerevisiae deletion strains, locus YFL029C, strain CAK1, stronger effect = lower value 0.986 | S. cerevisiae deletion strains, locus YFR003C, strain YPI1, stronger effect = lower value 0.97 | S. cerevisiae deletion strains, locus YFR019W, strain FAB1, stronger effect = lower value 0.932 | S. cerevisiae deletion strains, locus YFR028C, strain CDC14, stronger effect = lower value 0.97 | S. cerevisiae deletion strains, locus YGR052W, strain FMP48, stronger effect = lower value 0.947 | S. cerevisiae deletion strains, locus YGR092W, strain DBF2, stronger effect = lower value 0.963 | S. cerevisiae deletion strains, locus YHR079C, strain IRE1, stronger effect = lower value 1.08 | S. cerevisiae deletion strains, locus YHR082C, strain KSP1, stronger effect = lower value 0.987 | S. cerevisiae deletion strains, locus YHR205W, strain SCH9, stronger effect = lower value 0.958 | S. cerevisiae deletion strains, locus YIL147C, strain SLN1, stronger effect = lower value 0.979 | S. cerevisiae deletion strains, locus YJL095W, strain BCK1, stronger effect = lower value 0.589 | S. cerevisiae deletion strains, locus YJL128C, strain PBS2, stronger effect = lower value 0.982 | S. cerevisiae deletion strains, locus YJL157C, strain FAR1, stronger effect = lower value 0.943 | S. cerevisiae deletion strains, locus YJR016C, strain ILV3, stronger effect = lower value 0.985 | S. cerevisiae deletion strains, locus YJR066W, strain TOR1 (second series), stronger effect = lower value 0.82 | S. cerevisiae deletion strains, locus YJR066W, strain TOR1, stronger effect = lower value 0.995 | S. cerevisiae deletion strains, locus YKL048C, strain ELM1, stronger effect = lower value 0.859 | S. cerevisiae deletion strains, locus YKL067W, strain YNK1, stronger effect = lower value 0.936 | S. cerevisiae deletion strains, locus YKL101W, strain HSL1, stronger effect = lower value 0.926 | S. cerevisiae deletion strains, locus YKL193C, strain SDS22, stronger effect = lower value 0.98 | S. cerevisiae deletion strains, locus YLR113W, strain HOG1, stronger effect = lower value 0.912 | S. cerevisiae deletion strains, locus YLR133W, strain CKI1, stronger effect = lower value 0.931 | S. cerevisiae deletion strains, locus YLR403W, strain SFP1, stronger effect = lower value 0.828 | S. cerevisiae deletion strains, locus YML070W, strain DAK1, stronger effect = lower value 0.948 | S. cerevisiae deletion strains, locus YMR001C, strain CDC5, stronger effect = lower value 0.983 | S. cerevisiae deletion strains, locus YMR205C, strain PFK2 (second series), stronger effect = lower value 0.923 | S. cerevisiae deletion strains, locus YMR277W, strain FCP1, stronger effect = lower value 0.964 | S. cerevisiae deletion strains, locus YNL006W, strain LST8, stronger effect = lower value 0.967 | S. cerevisiae deletion strains, locus YNL020C, strain ARK1, stronger effect = lower value 0.935 | S. cerevisiae deletion strains, locus YNL161W, strain CBK1, stronger effect = lower value 0.973 | S. cerevisiae deletion strains, locus YNL183C, strain NPR1, stronger effect = lower value 0.962 | S. cerevisiae deletion strains, locus YNL207W, strain RIO2, stronger effect = lower value 1 | S. cerevisiae deletion strains, locus YNL222W, strain SSU72, stronger effect = lower value 0.967 | S. cerevisiae deletion strains, locus YNL307C, strain MCK1 (second series), stronger effect = lower value 0.913 | S. cerevisiae deletion strains, locus YOL078W, strain AVO1, stronger effect = lower value 0.972 | S. cerevisiae deletion strains, locus YOL136C, strain PFK27, stronger effect = lower value 0.896 | S. cerevisiae deletion strains, locus YOR061W, strain CKA2, stronger effect = lower value 0.941 | S. cerevisiae deletion strains, locus YOR231W, strain MKK1, stronger effect = lower value 0.94 | S. cerevisiae deletion strains, locus YOR329C, strain SCD5, stronger effect = lower value 0.979 | S. cerevisiae deletion strains, locus YPL031C, strain PHO85, stronger effect = lower value 0.818 | S. cerevisiae deletion strains, locus YPL209C, strain IPL1, stronger effect = lower value 0.986 | S. cerevisiae deletion strains, locus YPL256C, strain CLN2, stronger effect = lower value 0.956 | S. cerevisiae deletion strains, locus YPR025C, strain CCL1, stronger effect = lower value 0.975 | S. cerevisiae deletion strains, locus YPR106W, strain ISR1, stronger effect = lower value 0.978 | S. cerevisiae deletion strains, locus YPR111W, strain DBF20, stronger effect = lower value 0.963 | S. cerevisiae deletion strains, strain NNK1, stronger effect = lower value 0.991 | S. cerevisiae deletion strains, strain TSCII, stronger effect = lower value 0.967
active: S. cerevisiae deletion strains, locus YDR477W, strain SNF1, stronger effect = lower value 0.643 | S. cerevisiae deletion strains, locus YER133W, strain GLC7, stronger effect = lower value 0.267 | S. cerevisiae deletion strains, locus YGR040W, strain KSS1, stronger effect = lower value 0.675 | [2] 0.498 | S. cerevisiae deletion strains, locus YKL203C, strain TOR2, stronger effect = lower value 0.635 | S. cerevisiae deletion strains, locus YOR119C, strain RIO1, stronger effect = lower value 0.653 | S. cerevisiae deletion strains, locus YPL153C, strain RAD53, stronger effect = lower value 0.622 | S. cerevisiae deletion strains, locus YPL204W, strain HRR25, stronger effect = lower value 0.653

CC(=O)c1sc(SCc2ccc(Cl)cc2)c2c1CC(C)(C)CC2=O
inactive: S. cerevisiae deletion strains, locus YAL013W, strain DEP1, stronger effect = lower value 0.97 | S. cerevisiae deletion strains, locus YBR229C, strain ROT2, stronger effect = lower value 1.06 | [1] 1.01 | S. cerevisiae deletion strains, locus YDL134C, strain PPH21, stronger effect = lower value 0.976 | S. cerevisiae deletion strains, locus YDR150W, strain NUM1, stronger effect = lower value 0.954 | S. cerevisiae deletion strains, locus YEL061C, strain CIN8, stronger effect = lower value 1.07 | S. cerevisiae deletion strains, locus YGR078C, strain PAC10, stronger effect = lower value 1 | [2] 0.793 | S. cerevisiae deletion strains, locus YHR087W, strain rtc3, stronger effect = lower value 1 | S. cerevisiae deletion strains, locus YJR043C, strain POL32, stronger effect = lower value 0.987 | S. cerevisiae deletion strains, locus YJR075W, strain HOC1, stronger effect = lower value 1.05 | S. cerevisiae deletion strains, locus YKL190W, strain CNB1, stronger effect = lower value 0.966 | S. cerevisiae deletion strains, locus YLR039C, strain RIC1, stronger effect = lower value 0.938 | S. cerevisiae deletion strains, locus YLR058C, strain SHM2 (second series), stronger effect = lower value 1.01 | S. cerevisiae deletion strains, locus YLR085C, strain ARP6, stronger effect = lower value 1.02 | S. cerevisiae deletion strains, locus YLR262C, strain YPT6, stronger effect = lower value 0.941 | S. cerevisiae deletion strains, locus YML094W, strain GIM5, stronger effect = lower value 1.01 | S. cerevisiae deletion strains, locus YMR219W, strain ESC1, stronger effect = lower value 1.03 | S. cerevisiae deletion strains, locus YMR263W, strain SAP30, stronger effect = lower value 0.936 | S. cerevisiae deletion strains, locus YMR307W, strain GAS1, stronger effect = lower value 1.03 | S. cerevisiae deletion strains, locus YNL128W, strain TEP1, stronger effect = lower value 0.981 | S. cerevisiae deletion strains, locus YNL153C, strain GIM3, stronger effect = lower value 0.971 | S. cerevisiae deletion strains, locus YNL298W, strain CLA4 (second series), stronger effect = lower value 0.952 | S. cerevisiae deletion strains, locus YNL322C, strain KRE1, stronger effect = lower value 0.993 | S. cerevisiae deletion strains, locus YNR030W, strain Alg12, stronger effect = lower value 0.941 | S. cerevisiae deletion strains, locus YPL055C, strain LGE1, stronger effect = lower value 1.12 | S. cerevisiae deletion strains, locus YPL241C, strain CIN2, stronger effect = lower value 0.907 | S. cerevisiae deletion strains, locus YPR135W, strain CTF4, stronger effect = lower value 0.819 | S. cerevisiae strains, strain wild type, stronger effect = lower value 0.955
